Each structure is given as a SMILES string. Records with an inconclusive call do not appear. Activity calls are given as the source filed them. Rule for the calls: active = hit-call score of the fitted dose curve at least 0.9, where 1 is the maximum; inconclusive = response in the unintended direction; inactive = score below 0.9.

A short description of this assay: ACEA_ER_AUC_viability: ACEA Biosciences xCELLigence Real-Time Cell Analysis on Estrogen Receptor Agonism for Viability (AID 2283782).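 Note: continuous compound exposure with impedance area under curve over 80 h; hit means loss of impedance signal meaning reduced cell growth or viability.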 An outline of the steps: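 T-47D; phenol red-free RPMI1640 + 10% CS-FBS; 8 conc., 1:4 serial, max 100 uM final, ≤0.5% DMSO; n = 2; continuous exposure; impedance monitored to 80 h post-dose; AUC vs DMSO.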
Take `Nc1cccc(C(F)(F)F)c1`: the result was inactive.

With `C=C(C)[C@@H]1CCC2=CCC[C@@H](C)[C@]2(C)C1`, the AC50 was 77.6 µM (active).

As for `COC(=O)c1ccccc1OC`, the AC50 was 50 µM (active).

With `CC(C)CC(O)Cc1ccccc1` (configuration not stated), the call was inactive.

Regarding `CC(C)COC(=O)C=Cc1ccccc1`, the call was inactive.

Turning to `CC(C)c1ccc2c(C(C)C)cc(C(C)C)c(S(=O)(=O)O)c2c1`, the molecule was classed as inactive.

`O=P(O)(O)Oc1ccccc1`: the AC50 is 50 µM (active).

Regarding `c1ccc2c(c1)ccc1ncccc12`, the molecule was classed as inactive.

On to `C[Si](C)(CCCN)O[Si](C)(C)CCCN`, for which the AC50 is 55.9 µM (active).

Turning to `CCOC(=O)Cc1cccc2ccccc12`, the AC50 is 50 µM (active).

As to `CO[Si](OC)(OC)c1ccccc1`, the result was inactive.

As for `CCCCCCCCc1ccc(Nc2ccc(CCCCCCCC)cc2)cc1`, the molecule was called inactive.

For `CCCCCCOC(=O)C(C)CC` (configuration not stated), the AC50 was 66.7 µM (active).

In the case of `Nc1ccc(N)c(Cl)c1`, the AC50 is 67.8 µM (active).

For the molecule `CCCCCCC(O)CO` (configuration not stated), the AC50 is 40 µM (active).

As to `C=CC(C)(CCC=C(C)C)OC(=O)C(C)C` (configuration not stated), the result was inactive.

Turning to `CCC(CC)C(=O)O`, the molecule was classed as inactive.

With `CCc1nccnc1C`, the result was inactive.

Regarding `CNC(=S)N(C)C`, the molecule was classed as inactive.

Consider `NC(=O)NNC(N)=O`, for which the result was inactive.

`C=C1[C@H]2CC[C@@H]3[C@H]2C(C)(C)CCC[C@]13C`: the molecule was called inactive.

Turning to `CCCC(C)CCC(C)=O` (configuration not stated), the molecule was classed as inactive.

Regarding `CN(C)c1ccc(N=Nc2ccccc2C(=O)O)cc1`, the AC50 is 11.8 µM (active).

`CC1OC1C1CCC2(C)OC2C1` (configuration not stated): the result was inactive.

Regarding `Cc1ccc2oc(=O)ccc2c1`, the outcome was inactive.

As for `CC(CC=O)CCCC(C)(C)O` (configuration not stated), the molecule was classed as inactive.

Regarding `CO[Si](CCC1CCC2OC2C1)(OC)OC` (configuration not stated), the AC50 is 37.7 µM (active).

These data come from PubChem BioAssay (EPA / NIEHS).
